NS1 inh – inhibitors of influenza NS1 protein function | Potency, µM (top dose mostly 46.1 µM) | 0.4% of 270,000 active; calls by dose curve; also: actives are rising curves; nearly all actives have a fitted effect of over 50% in size
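Compounds were scored for reversing the slow growth caused by influenza A NS1 in S. cerevisiae, measured by optical density at 600 nm. Assay medium contained 2% galactose at pH 6.0; NS1-free yeast of the same strain were the positive control.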
Pf growth 48h – inhibits P. falciparum growth in the first generation, 48 h; Potency, µM (top dose mostly 28.7 µM), actives largely listed as inhibitors; P. falciparum luciferase growth in erythrocytes, 48 h; 5.9% of 310,000 active; AID 504832
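Cell-based growth assay: transgenic P. falciparum expressing firefly luciferase, cultured in red cells within RPMI 1640 containing 0.5% w/v Albumax, 24 mM bicarbonate and gentamycin. A drop in luciferase activity indicates inhibition.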
Shiga inhibitor – blocks Shiga toxin action in Vero cells | Vero cells, Shiga toxin protein synthesis inhibition reporter | 9.2% of 290,000 active | AID 2315 | inhibition, % at 38.7 µM; in the data active = inhibition mostly above about 28%, no sharp cut-off; inactive = mostly below about 43%
CHX counter – counter-screen for Shiga toxin inhibitors: cycloheximide protein synthesis inhibition | cell reporter, cycloheximide protein synthesis inhibition counterscreen | max response, % | 12% of 300,000 active; in the data active = max response mostly above about 13%, no sharp cut-off; inactive = mostly below about 14%; also: read at 38.3 µM for the half of the compounds with a filed dose
Pf growth 96h – P. falciparum growth inhibition at 96 hour, primary screen for plastid delayed-death inhibitors | P. falciparum luciferase reporter growth, 96 h | Potency, µM (highest dose often 28.7 µM), hits mostly inhibitors | 6.9% of 320,000 active | AID 504834
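Readout is luminescence from an integrated firefly luciferase in P. falciparum. Red cells, 2% hematocrit and 0.05% parasitemia final, were cultured with compound through two parasite generations (96 hours) at 37 C, 5% CO2.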
Large screens that a line does not name were inactive. Rows were chosen to be rich in hits. Some 21% of all compounds tested hit in one or more screens of this group. Unless noted, calls follow the shape of the dose curve; as a rule, active = well fitted inhibition curve with a large enough effect; inconclusive = small, poorly fitted or top-dose-only effect, or another doubt; inactive = no such curve, though single readings can be large or run the other way.

O=C1CCC(C(=O)N2CCc3ccccc3C2)CN1CCCN1CCOCC1 (centres undefined)	Pf growth 96h inconclusive
CC1CCN(CCC(=O)Nc2ccc3c(c2)OCCO3)CC1	none (no result: NS1 inh)
COc1cc(N/C(N)=N/c2nc(C)cc(C)n2)cc(OC)c1	Pf growth 48h inconclusive, Pf growth 96h 10µM
COc1cc(OC)cc(-c2cc3nc4c(c(N5CCN(c6ncccn6)CC5)n3n2)CCCC4)c1	Pf growth 48h 1.31µM
Cc1cc(C)nc(Nc2nc3ccccc3o2)n1	Pf growth 48h inconclusive, Shiga inhibitor 45.3, CHX counter 27.4
CC(C)c1ccccc1NC(=O)COC(=O)c1cc(=O)[nH]c(=O)[nH]1	none
O=C(NC1=NCCS1)c1nc(-c2ccccc2)n(-c2ccccc2)n1	none
Cc1cc(N2CCOCC2)nc2ccc(NC(=O)CCC(=O)N3CCN(c4ccc(F)cc4)CC3)cc12	Pf growth 48h inconclusive, Pf growth 96h inconclusive
C(=C\c1ccccn1)/c1ccncc1	NS1 inh inconclusive, Shiga inhibitor 78, CHX counter 21
CCOc1ccc(CNC(=O)C(C)n2nc(C)c3c(C)n(-c4ccccc4)nc3c2=O)cc1 (centres undefined)	Pf growth 48h inconclusive
O=C(C[C@H]1C(=O)N(Cc2ccccc2)C[C@@H]1Cc1ccccc1)Nc1ccccc1	Pf growth 96h 13µM
O=C(NC1CCCC1)c1cnn2c(C(F)(F)F)cc(-c3ccco3)nc12	Pf growth 48h inconclusive (no result: Pf growth 96h)
Cc1cccc(NC(=O)CSc2ccc(-c3ccco3)nn2)c1	CHX counter 20
COc1cccc(N2CCN(c3ccc4nnc(CCC(=O)Nc5ccc(OC)c(OC)c5)n4n3)CC2)c1	Pf growth 48h inconclusive
Cc1nc(NC(=O)c2ccccc2)sc1-c1csc(Nc2ccc(Cl)cc2Cl)n1	Pf growth 48h 10µM, Pf growth 96h 3.3µM
NS(=O)(=O)c1ccc(NC2=CC(=O)C(=O)c3ccccc32)cc1	Pf growth 48h inconclusive, Pf growth 96h 10µM
CSc1ccc([C@H]2CN3CCC[C@H]3c3ccccc32)cc1	none (no result: NS1 inh, Pf growth 48h, Pf growth 96h)
O=C(NCc1ccccn1)Nc1ccccc1Cl	Shiga inhibitor 32, CHX counter 25
COc1ccccc1-c1csc(NC(=O)c2cc(-c3cccs3)nc3ccccc23)n1	NS1 inh inconclusive, Pf growth 48h inconclusive, Pf growth 96h 7.4µM
CNc1sc(C(=O)c2ccc(F)cc2)c(N)c1-c1nc2ccccc2s1	CHX counter 29 (no result: Pf growth 48h)
CC(C)C[C@H](CO)Nc1nc(Nc2cccc(Cl)c2)c2ncn(C(C)C)c2n1	Pf growth 48h inconclusive, Shiga inhibitor 42.2, CHX counter 23.2, Pf growth 96h inconclusive
COc1cccc(C(=O)NCC(=O)n2nc(C)cc2C)c1	none
COc1ccc(C2=NOC(Cn3nc(C(=O)NCc4ccccc4OC)cc3-c3ccccc3)C2)cc1 (centres undefined)	Pf growth 48h 13.1µM, Pf growth 96h inconclusive (no result: NS1 inh, Shiga inhibitor, CHX counter)
CC(C)N(Cc1nnc(-c2ccccc2Cl)o1)C(=O)c1cccc(C#N)c1	none
O=C(O)COc1ccc(Oc2ccccc2)cc1	none
CN(C(=O)COC(=O)c1cc(S(=O)(=O)N2CCOCC2)c(Cl)cc1Cl)C1CCS(=O)(=O)C1 (centres undefined)	none
CCC(C)Nc1nc(Cl)nc(NCCOc2ccccc2)n1 (centres undefined)	CHX counter 33.3, Pf growth 96h inconclusive
N#C/C(=C\c1ccc(N2CCOCC2)o1)c1ccccc1	CHX counter 34
CC(=O)Nc1ccc(-c2sc(Nc3cccc4ccccc34)n[n+]2-c2ccccc2)cc1	none
CC1CCc2sc3nc(NCc4ccco4)n4ncnc4c3c2C1 (centres undefined)	Pf growth 96h inconclusive (no result: Pf growth 48h)
COC(=O)c1ccccc1NC(=S)NC(=O)c1ccccc1C	none
COc1ccc(OC)c(/C=C/C(=O)c2ccc(Cl)cc2)c1	none
COc1cc2c(cc1OC)C(c1cc3cc4c(cc3[nH]c1=O)OCO4)N(C(=O)C1CC1)CC2 (centres undefined)	Pf growth 48h 13.1µM
CSc1ncccc1C(=O)NNc1cc(Cl)ccc1Cl	none
O=C(c1csc(Nc2cccc3ccccc23)n1)N1CCCC1	Pf growth 48h inconclusive, Pf growth 96h inconclusive
Cc1cc(C)n2nc(C(=O)N3CCCC(Nc4ccc(F)c(F)c4)C3)cc2n1 (centres undefined)	none
COCCn1nnnc1C(C(C)C)N(Cc1cccnc1)Cc1cc2cc(OC)ccc2[nH]c1=O (centres undefined)	Pf growth 48h inconclusive
Cc1ccc(/C=C/C(=O)N2CCN(S(=O)(=O)c3cccs3)CC2)o1	NS1 inh inconclusive, CHX counter 23, Pf growth 96h inconclusive
O=C(COC(=O)Cn1cnc2ccccc21)Nc1cccc(S(=O)(=O)N2CCOCC2)c1	none (no result: NS1 inh)
CC(C)CC(=O)NC(=S)NNC(=O)c1ccc(NC(=O)C2CCCCC2)cc1	Pf growth 48h inconclusive, Pf growth 96h 13.1µM
O=C(NCC(=O)N1CCCCC1)c1ccc2ccccc2c1	CHX counter 34.2
S=C1NC[C@H](c2ccccc2)N1CCCCC1CCCCC1	Pf growth 48h 11.7µM, Pf growth 96h 6.57µM
Cc1ccc(Nc2nnc(SCC(=O)NCCN3C(=O)CSC3=O)s2)cc1	CHX counter 13
COc1cccc(/C=N/NC(=O)c2ccc(=O)[nH]n2)c1O	Pf growth 48h 5.86µM, Shiga inhibitor 60.0, CHX counter 29.9
O=C(NCc1ccco1)c1cccc(NS(=O)(=O)c2ccccc2F)c1	none
Cc1noc(C)c1COc1ccc(C(=O)OCC(=O)Nc2cccc(S(=O)(=O)N3CCOCC3)c2)cc1	NS1 inh inconclusive, Pf growth 96h 5.2µM
O=C(NNC(=O)C1CC1c1ccccc1)c1ccccc1F (centres undefined)	Pf growth 96h inconclusive
CCC(CC)C(=O)Nc1ccc(C(=O)c2ccccc2)cc1	Shiga inhibitor 50, CHX counter 18
CCn1cc(/C=N\NC(=O)c2cc(-c3ccccc3OC)nc3ccccc23)c(C)n1	Pf growth 48h 1.7µM, Pf growth 96h 1.9µM
C/C(=N\Nc1nccnc1Cl)c1ccc([N+](=O)[O-])cc1	Shiga inhibitor 66.1, CHX counter 40.6
Cc1ccc(CC(=O)NCCC(=O)O)cc1	none
CN=C1C=CC(=C(c2ccc(N(C)C)cc2)c2ccc(N(C)C)cc2)C=C1	Pf growth 48h 0.21µM, Pf growth 96h 1.1µM (no result: NS1 inh, Shiga inhibitor, CHX counter)
COc1ccc(N2CCN(S(=O)(=O)c3ccc(OC)c(C(=O)N4CCCC4)c3)CC2)cc1	none
O=C(NCCc1ccc(C(F)(F)F)cc1)c1ccc(Cl)nc1	Pf growth 48h inconclusive
COc1ccc(C(=O)Nc2ccccc2NC(=O)c2ccco2)c(OC)c1	Pf growth 48h inconclusive (no result: NS1 inh)
O=C(NC1CCCC1)C1CCN(C(=O)c2ccc(-c3ccccc3)cc2)CC1	Pf growth 48h inconclusive

High-throughput results as filed in PubChem BioAssay.
